Compound activity deposited in PubChem by National Center for Advancing Translational Sciences (NCATS).
TRHR agonist: agonists of human TRH receptor; P34981; TRHR cells, calcium flux fluo-8, FDSS agonist mode; activation, % at 2 µM; 360,000 compounds, 0.18% hits; further: 0% is about no effect
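In this calcium-flux screen, cells bearing human TRHR are dye-loaded with fluo-8, baselined for 10 cycles, then exposed to library compounds; positive kinetic calcium responses during the agonist phase mark hits, with TRH as control.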
TRHR PAM: allosterically enhances the human TRH receptor; TRHR cells, fluo-8 calcium fluorescence, EC20 TRH enhancement; P34981; 360,000 compounds, 0.66% hits; enhancement, % at 2 µM; in the data active means enhancement above about 30%; further: 0% is about no effect
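TRHR-expressing cells loaded with fluo-8 calcium dye were read kinetically (ex 480/em 530) during compound addition, then stimulated with an EC20 of TRH (10 nM final). Enhancement of the Gq-mediated intracellular calcium response was scored.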
D1 PAM: enhances dopamine response at the human D1 receptor; P21728; HEK293 TREx D1 cells, calcium flux, dopamine EC20 potentiation; potentiation, % at 10 µM; 360,000 compounds, 0.036% hits; AID 504651; in the data active means potentiation above about 30%; further: 0% is about no effect
Target sequence (P21728 whole entry, looked up): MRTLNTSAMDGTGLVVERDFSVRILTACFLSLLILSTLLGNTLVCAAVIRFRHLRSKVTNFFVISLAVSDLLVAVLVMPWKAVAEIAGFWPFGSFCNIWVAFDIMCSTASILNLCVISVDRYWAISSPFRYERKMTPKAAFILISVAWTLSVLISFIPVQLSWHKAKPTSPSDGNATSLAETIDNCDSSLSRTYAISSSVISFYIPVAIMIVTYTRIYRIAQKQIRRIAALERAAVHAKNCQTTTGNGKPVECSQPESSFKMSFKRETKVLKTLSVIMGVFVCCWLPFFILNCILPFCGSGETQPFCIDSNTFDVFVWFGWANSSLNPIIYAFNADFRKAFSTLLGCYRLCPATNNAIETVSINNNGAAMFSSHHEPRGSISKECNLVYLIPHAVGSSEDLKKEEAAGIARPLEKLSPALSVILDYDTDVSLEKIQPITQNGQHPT
D1 agonist: activates the human D1 dopamine receptor; P21728; activation, % at 2 µM; HEK293 T-REx D1 cells, calcium flux, agonist mode; 360,000 compounds, 1% hits; further: 0% is about no effect
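Inducible HEK293 T-REx D1 cells, force-coupled to calcium signalling, were plated at 4000 cells/well with tetracycline and held overnight at 30 C. After no-wash calcium dye loading, compound-evoked calcium rise over 180 s flagged agonists.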
D1 antag: human D1 dopamine receptor antagonism. P21728. HEK293 TREx D1 cells, calcium flux, dopamine EC80; stronger effect = lower value. activity change, negative = inhibition, % at 10 µM. 360,000 compounds, 3.2% hits. AID 504652; in the data active means activity change below about -30%; further: on the % scale 0 is the no-effect control and ±100 the full control effect
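Inducible Hek293 Trex D1 cells (tetracycline, overnight, 30 C). Calcium dye 30–90 min RT. Antagonist mode: EC80 dopamine added after 180 s compound read.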
* marks the source's active call; other numbers are inactive results; . = no result given; ! = not active in a repeat. A selection: hits, their analogues and other compounds. The true share with any hit is near 4.7%. Unless noted, no stated cut-off is given here; in the data, active means activation above about 30%; inactive means the rest.

SMILES | TRHR agonist | TRHR PAM | D1 PAM | D1 agonist | D1 antag
C=CCc1ccccc1OCC(O)CN1CCN(c2ccccc2OC)CC1 (centres undefined) | 1 | 5 | -8 | 16 | -43*
O=C(NCc1c(Cl)cccc1Cl)c1ccc2nnsc2c1 | -1 | -3 | -2 | 1 | -44*
O=C(OC1CCCCC1=O)c1ccc(S(=O)(=O)Nc2ccccc2)cc1 (centres undefined) | 1 | 13 | 2 | 35* | -10
O=C(CCc1ccccc1)NC1CC(=O)N(c2ccccc2)C1 (centres undefined) | 0 | 3 | 1 | -1 | .
CCc1nc2ccccc2c(C(=O)NCc2ccccc2)c1C | -2 | -6 | -3 | 1 | -49*
CCCCNC(=O)c1ccc2c(OCC)n(CCCC)nc2c1 | -1 | -4 | -3 | 0 | -1
CCC(C)n1c(NC(=O)c2ccccc2)c(C#N)c2nc3ccccc3nc21 (centres undefined) | 2 | -4 | 3 | 4 | -5
CC1CCCCN1C(=O)CSc1n[nH]c(-c2ccccc2)n1 (centres undefined) | 0 | -4 | 3 | 1 | -31*
CCN1/C(=C/c2ccc3cc(C)ccc3[n+]2CC)Sc2ccccc21 | 50* | 25 | -8 | 15 | -9
CC(C)CCNC(=O)c1ccc2nc(Cc3ccccc3)oc2c1 | 0 | 19 | 4 | 13 | 4
CCOc1ccc(N2CC(C(=O)N3CCCC3)CC2=O)cc1 (centres undefined) | 0 | 4 | -4 | 0 | -83*
Cc1ccc(CNC(=O)C2CCCN(S(=O)(=O)c3cccc4nsnc34)C2)cc1 (centres undefined) | -1 | 13 | 0 | -2 | 5
COc1ccc(-n2nc3ccc(NC(=O)c4cccc(OCCC(C)C)c4)cc3n2)cc1 | 2 | 36* | 1 | 2 | 10
Cc1ccc(S(=O)(=O)NCC(=O)NCC(=O)OCc2c(F)cccc2Cl)cc1 | -1 | 9 | -6 | 13 | -62*
CN1CCN(CC(=O)Nc2cc(N(C)C)nc3ccccc23)CC1 | 0 | -2 | -9 | 3 | -31*
CN(C)CCN(Cc1ccco1)C(=O)c1oc2ccccc2c1NC(=O)COc1ccccc1 | 2 | 4 | -13 | 16 | -40*
CN(C(=O)COC(=O)c1cccc(Cl)c1)C1CCS(=O)(=O)C1 (centres undefined) | 2 | 6 | -2 | 0 | 16
CCCCC(=O)Nc1cc(-c2nc3cccnc3s2)ccc1C | 0 | -9 | 0 | 1 | -1
O=C(CCC(=O)N(CC(=O)NC1CCCC1)C1CCCCC1)Nc1ccccn1 | 0 | 6 | -7 | 8 | -46*
Cc1cccc(OC(=O)CSc2nnc(-c3cccs3)o2)c1C | 0 | 0 | 0 | -1 | 5
CCOc1ccc(-n2c(C)cc(/C=N/NC(=O)C(N)=O)c2C)cc1 | -1 | 4 | -5 | -2 | .
O=C(NCC1CCCO1)c1cccc(Oc2ccc([N+](=O)[O-])cc2)c1 (centres undefined) | -1 | 3 | -6 | 11 | -35*
CCc1ccc(Nc2cc(C(=O)NCCCN3CCOCC3)c3ccccc3n2)cc1 | -1 | 11 | -6 | 51* | -26
CCc1ccc(NC(=O)CN2C(C(=O)OC)=C(c3ccccc3)c3ccccc3S2(=O)=O)cc1 | 0 | 3 | -1 | 2 | -7
CSc1ncc(Cl)c(C(=O)Nc2c(C(=O)c3ccc(C)cc3)oc3ccccc23)n1 | 0 | 0 | -2 | -1 | -4
SMILES | TRHR agonist | TRHR PAM | D1 PAM | D1 agonist | D1 antag
O=C(COc1ccc(Cl)cc1)NCc1ccccc1 | 0 | -2 | -3 | 1 | -12
C=CCn1c(SCc2cc(=O)n3cc(C)ccc3n2)nnc1-c1cccc(C)c1 | 0 | -12 | 7 | 3 | -10
CC(C)C(=O)NC(=S)Nc1ccc(S(=O)(=O)NC2CCCCC2)cc1 | 1 | -2 | -5 | 11 | -32*
Cc1ccn2c(-c3csc(NCc4ccco4)n3)c(C)nc2c1 | 0 | -2 | -11 | 8 | -42*
CCc1c(CN2CCN(c3cccc(C)c3C)CC2)csc1C | 0 | 4 | -2 | 1 | 2
CCOC(=O)c1c[nH]n(-c2ccccc2)c1=O | 0 | 0 | -5 | 1 | -15
COCCn1c(SCC(=O)N2CCCC2)nnc1C(C)C | 0 | 5 | 2 | 2 | -10
CCC(=O)N1N=C(c2cccs2)CC1c1ccco1 (centres undefined) | -1 | -4 | -8 | 1 | 6
CCOC(=O)C1C(=O)NC(N2CCN(Cc3ccccc3)CC2)=NC1c1ccccc1 (centres undefined) | 0 | -9 | -2 | 2 | 4
CC1(C(=O)CSc2ncn[nH]2)CCC(=O)O1 (centres undefined) | 0 | 1 | 22 | 2 | -43*
CCc1cc(=O)oc2cc(OCC(=O)NCCCn3ccnc3)ccc12 | 0 | -4 | -3 | 3 | -37*
O=C(NC1=NCCS1)c1cccc(S(=O)(=O)N2CCc3ccccc32)c1 | 0 | -10 | 2 | 7 | -1
Nc1nc(-c2ccccn2)nc(N)c1Cc1ccccc1F | 0 | 3 | 9 | 2 | 26
COc1ccc(-c2cc(C)no2)cc1S(=O)(=O)Nc1cccc(C(F)(F)F)c1 | 1 | 7 | -2 | 3 | -14
O=C(NN=C1CCCC1)c1sc2ccccc2c1Cl | 1 | 5 | -2 | 0 | -14
O=C(Nc1ccccc1Sc1ccccc1)c1ccc(F)cc1 | 0 | 0 | -3 | 2 | 1
Cc1cccc(CCNC(=O)Cn2ncc3c(=O)oc4ccccc4c32)c1 | 0 | -2 | 1 | 4 | -8
CC(=O)c1ccc(OCCCC(=O)Nc2ccc(C)c(S(=O)(=O)N3CCCCC3)c2)cc1 | 2 | 4 | -5 | 20 | -36*
O=C(Oc1ccccc1)c1cccc(COC(=O)c2cnccn2)c1 | 0 | -9 | -6 | 15 | -59*
Cc1cccc(NC(=O)c2oc3ccccc3c2NC(=O)Cc2coc3cc(C)cc(C)c23)c1 | 0 | -5 | 0 | 3 | -8
COc1ccc(CCNC(=O)c2c(N)no[n+]2[O-])cc1OC | 0 | -3 | -5 | 0 | -31*
COc1ccc(Cl)cc1N=C1NC(=O)CC(C(=O)Nc2ccccc2C(F)(F)F)S1 (centres undefined) | 0 | 5 | -2 | -1 | -2
CCOCCCNC(=S)N1CCN(c2nc(-c3ccc(F)cc3)cs2)CC1 | 0 | -5 | -9 | 6 | -31*
CCOc1ccccc1C(=O)Nc1ccc(NC(=O)c2ccccc2)cc1 | 1 | 34* | -2 | 2 | 5
Cc1cc(C)cc(C(=O)OCC(=O)Nc2cccc(S(=O)(=O)NC3=NCCCCC3)c2)c1 | 1 | 4 | -5 | 3 | -45*
